Test [1] is described as follows: ATG_CRE_CIS: Attagene CIS-FACTORIAL HepG2 Assay for human cAMP Responsive Element (CRE) binding protein 3 (AID 2282926). The settings on record: HepG2 CRE cis-reporter, Attagene multiplexed mRNA; actives raise or lower the signal. In short, it runs like this: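 Readout: fluorescently labelled reporter transcripts resolved by capillary electrophoresis after RT-PCR, taken 24 h post-dosing in transfected HepG2. Endogenous transcription factor activity drives each cis-element reporter; gain or loss of signal fitted relative to DMSO control.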

The target of test [2] is CCAAT/enhancer-binding protein beta (Homo sapiens) (UniProt P17676). Description: ATG_C_EBP_CIS: Attagene CIS-FACTORIAL HepG2 Assay for human CCAAT/Enhancer Binding Protein (C/EBP) beta (AID 2282927). The settings on record: HepG2 Attagene cis-factorial transcription factor reporter; actives raise or lower the signal. In short, it runs like this: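 Endogenous transcription factor activity in human liver HepG2 cells is inferred from induction of a CEBPB-linked reporter mRNA. Exposure lasts 24 h; activity is fitted in both directions relative to DMSO.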

Test [3] is described as follows: ATG_CMV_CIS: Attagene CIS-FACTORIAL HepG2 Assay for human CMV (Internal Marker) (AID 2282928).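 Also: endpoint acts as a background internal control marker rather than a target.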 The settings on record: HepG2 CMV promoter reporter, transcription factor profiling; actives raise or lower the signal. In short, it runs like this: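 Readout: fluorescent reporter cDNA fragments separated by capillary electrophoresis after RT-PCR and HpaI cut. Cells: HepG2 carrying transfected cis-promoter reporter constructs, dosed 24 h. Endpoint serves as background internal-marker control, fit bidirectionally versus DMSO.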

Test [4] can be described thus: ATG_DR4_LXR_CIS: Attagene CIS-FACTORIAL HepG2 Assay for human Liver X Receptor (LXR), DR4 submotif (AID 2282929). The settings on record: HepG2 Attagene DR4 cis-reporter, mRNA transcription; actives raise or lower the signal. In short, it runs like this:
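Measures endogenous transcription factor activity via a DR4-driven reporter transcript in human HepG2 cells. Compounds incubated 24 h; mRNA quantified by RT-PCR and capillary electrophoresis, analysed as gain or loss of signal versus DMSO.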

Test [5] deals with Aryl hydrocarbon receptor (Homo sapiens) (UniProt P35869). Briefly: ATG_Ahr_CIS: Attagene CIS-FACTORIAL HepG2 Assay for human Aryl Hydrocarbon Receptor (Ahr) (AID 2282930). The settings on record: HepG2 AhR cis-factorial reporter transcription; actives raise or lower the signal. In short, it runs like this:
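Transient MRTU transfection of HepG2 → 24 h compound exposure → total RNA, oligo(dT) RT → PCR, 6-FAM extension, HpaI cut → CE fluorescence. DMSO = baseline; bidirectional curve fit.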

Test [6] in a line: ATG_AP_1_CIS: Attagene CIS-FACTORIAL HepG2 Assay for human Activator Protein 1 (AP-1) (AID 2282931). The settings on record: HepG2 Attagene cis-factorial AP-1 reporter mRNA; actives raise or lower the signal. In short, it runs like this:
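Bidirectional concentration-response fitting against DMSO controls. Underlying signal: reporter mRNA from cis-promoter constructs in transiently transfected HepG2, measured after 24 h by RT-PCR and capillary electrophoresis.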

Test [7] can be described thus: ATG_AP_2_CIS: Attagene CIS-FACTORIAL HepG2 Assay for human Activator Protein 2 (AP-2) (AID 2282932). The settings on record: HepG2 AP-2 cis-reporter, Attagene transcription factor profiling; actives raise or lower the signal. A digest of the protocol: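 Endogenous transcription factor activity is reported through transfected multiplex reporter constructs in HepG2, after 24 h of compound exposure. Transcripts were quantified by RT-PCR and capillary electrophoresis of fluorescent fragments. Bidirectional fit against DMSO.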

Test [8] in a line: ATG_BRE_CIS: Attagene CIS-FACTORIAL HepG2 Assay for human Bone Morphogenetic Protein (BMP) Response Element (BRE) (AID 2282933). The settings on record: HepG2 BMP response element reporter, Attagene transcription factor profiling; actives raise or lower the signal. A digest of the protocol:
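HepG2 cells transiently transfected with multiplexed cis-element reporter units were dosed with chemical for 24 h. Reporter mRNA was measured by RT-PCR with fluorescent labelling, HpaI digestion and capillary electrophoresis; bidirectional fitting relative to DMSO.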

Test [9] concerns the target Retinoic acid receptor alpha (Homo sapiens) (UniProt P10276). Description: ATG_DR5_RAR_CIS: Attagene CIS-FACTORIAL HepG2 Assay for human Retinoic Acid Receptor Alpha (RARE), DR5 submotif (AID 2282934). The settings on record: HepG2 Attagene cis-factorial RARE DR5 reporter, mRNA; actives raise or lower the signal. In short, it runs like this: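 Transient MRTU transfection of HepG2; 24 h compound treatment; TriZol RNA, oligo(dT) RT, PCR, FAM labelling, capillary electrophoresis. Bidirectional fit vs DMSO. Endogenous TF activity at DR5 RARE.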

In test [10] the target is Transcription factor E2F1 (Homo sapiens) (UniProt Q01094). Description: ATG_E2F_CIS: Attagene CIS-FACTORIAL HepG2 Assay for human E2F Transcription Factor 1 (AID 2282935). The settings on record: HepG2 Attagene cis-reporter, E2F reporter RNA transcripts; actives raise or lower the signal. A digest of the protocol: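 Gain or loss of reporter transcript, fitted against DMSO, reflects E2F1-driven transcription. Transiently transfected HepG2 dosed 24 h before RNA isolation. Quantified by fluorescent RT-PCR products separated by capillary electrophoresis.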

Test [11] is described as follows: ATG_E_Box_CIS: Attagene CIS-FACTORIAL HepG2 Assay for human Enhancer Box (E-box) (AID 2282936). The settings on record: HepG2 E-box cis-reporter transcription, actives raise or lower the signal. In short, it runs like this:
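E-box-driven reporter transcripts measured in transiently transfected HepG2 after 24 h exposure: RNA reverse-transcribed, PCR-amplified, fluorescently labelled, digested and resolved by capillary electrophoresis. Gain or loss relative to DMSO.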

Test [12] can be described thus: ATG_M_61_CIS: Attagene CIS-FACTORIAL HepG2 Assay for M61 Transcription Factor (Internal Marker) (AID 2282937). The settings on record: HepG2 Attagene CIS-FACTORIAL M61 internal marker reporter; actives raise or lower the signal. In short, it runs like this:
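Fluorescence from labelled cDNA fragments, separated by capillary electrophoresis, quantifies reporter induction. HepG2 cells bearing transiently transfected cis-promoter MRTUs were incubated with test chemical for 24 h; DMSO defined baseline for gain/loss fitting.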

The nature of test [13]: ATG_EGR_CIS: Attagene CIS-FACTORIAL HepG2 Assay for human Early Growth Response 1 (EGR1) (AID 2282938). The settings on record: HepG2 Attagene CIS-FACTORIAL EGR reporter mRNA; actives raise or lower the signal. A digest of the protocol: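 Cell-based multiplex transcription assay: HepG2 carrying transfected cis-element reporter units, 24 h chemical treatment. Fluorescence from capillary electrophoresis of RT-PCR products gives mRNA levels; fitting is bidirectional relative to DMSO.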

For test [14], the target named is Hepatocyte nuclear factor 3-beta (Homo sapiens) (UniProt Q9Y261). Description: ATG_FoxA2_CIS: Attagene CIS-FACTORIAL HepG2 Assay for human Forkhead box A2 (FOXA2) (AID 2282942). The settings on record: HepG2 cis-reporter transcription factor activity, 24 h; actives raise or lower the signal. A digest of the protocol: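 In transiently transfected human HepG2 cells, promoter-driven reporter mRNA levels after 24 h chemical exposure are determined via RT-PCR with capillary electrophoresis. DMSO serves as baseline for bidirectional fitting.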

Test [15] in a line: ATG_FoxO_CIS: Attagene CIS-FACTORIAL HepG2 Assay for human Forkhead box O (FoxO) (AID 2282943). The settings on record: HepG2 Attagene cis-reporter, FoxO element, mRNA; actives raise or lower the signal. A digest of the protocol: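 HepG2, transient MRTU transfection (cis element, endogenous TFs). Dose 24 h. TriZol RNA → oligo(dT) RT → PCR → 6-FAM primer extension → HpaI cut → CE. Gain/loss vs DMSO.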

Test [16] is described as follows: ATG_GATA_CIS: Attagene CIS-FACTORIAL HepG2 Assay for human GATA Binding Protein (AID 2282944). The settings on record: HepG2 GATA cis-element reporter, Attagene multiplex mRNA; actives raise or lower the signal. In short, it runs like this: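 HepG2 cells transiently transfected with multiplexed cis-element reporter units reflecting endogenous transcription factor activity; reporter mRNA measured after 24 h dosing by RT-PCR, 6-FAM labeling, HpaI digestion and capillary electrophoresis. Bidirectional fitting versus DMSO baseline.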

Test [17] can be described thus: ATG_GLI_CIS: Attagene CIS-FACTORIAL HepG2 Assay for human Zinc Finger Protein GLI1 (AID 2282945). The settings on record: HepG2, Attagene cis-factorial reporter mRNA, GLI element; actives raise or lower the signal. In short, it runs like this:
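Bidirectional curve fits relative to DMSO, using reporter mRNA levels from RT-PCR plus capillary electrophoresis. Cells were HepG2 transiently carrying cis-regulated reporter constructs, harvested 24 h after dosing.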

Test [18] is described as follows: ATG_Ets_CIS: Attagene CIS-FACTORIAL HepG2 Assay for human Erythroblast Transformation Specific (ETS) (AID 2282941). The settings on record: HepG2 ETS cis-reporter transcription, actives raise or lower the signal. In short, it runs like this: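 RT-PCR/capillary electrophoresis fluorescence read-out of reporter mRNA; HepG2 transient multi-reporter transfection; 24 h compound exposure; gain or loss of signal fitted bidirectionally relative to DMSO.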

Test [19] deals with Bile acid receptor (Homo sapiens) (UniProt Q96RI1). Description: ATG_IR1_CIS: Attagene CIS-FACTORIAL HepG2 Assay for human Nuclear Receptor Subfamily 1 Group H Member 4 (NR1H4), IR1 submotif (AID 2282946). The settings on record: IR1 reporter transcription, actives raise or lower the signal. A digest of the protocol: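 HepG2 cells transiently transfected with multiplexed cis-element reporter units read endogenous transcription factor activity. After 24 h compound exposure, reporter mRNA was quantified by RT-PCR, fluorescent labelling, HpaI digestion and capillary electrophoresis; bidirectional fitting versus DMSO baseline.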

Test [20] is described as follows: ATG_M_19_CIS: Attagene CIS-FACTORIAL HepG2 Assay for M19 Transcription Factor (Internal Marker) (AID 2282939). The settings on record: HepG2 Attagene CIS-FACTORIAL M19 internal marker reporter; actives raise or lower the signal. In short, it runs like this: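 HepG2 cells transiently transfected with cis-regulated multiple reporter transcription units were dosed for 24 h; reporter mRNA was quantified by RT-PCR, 6-FAM primer-extension labelling, HpaI digestion and capillary electrophoresis, with bidirectional fitting against DMSO baseline.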

Activity calls are given as the source filed them. The calls were made as follows: active = hit-call score of the fitted dose curve at least 0.9, where 1 is the maximum; inactive = score below 0.9.

Sequence of Hepatocyte nuclear factor 3-beta (Homo sapiens) (Q9Y261 whole entry, looked up): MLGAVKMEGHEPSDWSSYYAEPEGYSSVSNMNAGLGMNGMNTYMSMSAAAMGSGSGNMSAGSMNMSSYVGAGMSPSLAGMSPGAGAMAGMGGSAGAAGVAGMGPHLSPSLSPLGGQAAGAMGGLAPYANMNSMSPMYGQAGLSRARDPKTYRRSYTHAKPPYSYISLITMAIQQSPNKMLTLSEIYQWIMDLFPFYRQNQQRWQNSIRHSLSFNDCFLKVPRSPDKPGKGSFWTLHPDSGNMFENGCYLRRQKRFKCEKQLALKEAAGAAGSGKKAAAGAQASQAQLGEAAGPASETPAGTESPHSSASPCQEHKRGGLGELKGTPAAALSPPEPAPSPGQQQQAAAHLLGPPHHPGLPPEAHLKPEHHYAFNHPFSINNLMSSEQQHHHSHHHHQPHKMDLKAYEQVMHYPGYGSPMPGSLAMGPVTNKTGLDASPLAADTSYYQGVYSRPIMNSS
Sequence of Bile acid receptor (Homo sapiens) (Q96RI1 whole entry, looked up): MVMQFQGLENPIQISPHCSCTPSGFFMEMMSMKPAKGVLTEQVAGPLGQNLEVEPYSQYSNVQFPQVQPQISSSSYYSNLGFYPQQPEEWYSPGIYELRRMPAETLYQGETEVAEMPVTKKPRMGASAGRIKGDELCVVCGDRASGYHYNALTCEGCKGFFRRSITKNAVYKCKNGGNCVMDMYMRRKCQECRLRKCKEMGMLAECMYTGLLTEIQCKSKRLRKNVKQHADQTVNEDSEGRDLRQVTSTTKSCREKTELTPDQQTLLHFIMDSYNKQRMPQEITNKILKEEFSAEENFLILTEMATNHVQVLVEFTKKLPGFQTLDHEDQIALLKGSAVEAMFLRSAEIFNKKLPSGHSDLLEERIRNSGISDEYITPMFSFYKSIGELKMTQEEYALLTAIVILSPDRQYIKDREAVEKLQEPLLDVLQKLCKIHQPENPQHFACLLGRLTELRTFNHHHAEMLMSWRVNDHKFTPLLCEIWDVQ
Sequence of Transcription factor E2F1 (Homo sapiens) (Q01094 whole entry, looked up): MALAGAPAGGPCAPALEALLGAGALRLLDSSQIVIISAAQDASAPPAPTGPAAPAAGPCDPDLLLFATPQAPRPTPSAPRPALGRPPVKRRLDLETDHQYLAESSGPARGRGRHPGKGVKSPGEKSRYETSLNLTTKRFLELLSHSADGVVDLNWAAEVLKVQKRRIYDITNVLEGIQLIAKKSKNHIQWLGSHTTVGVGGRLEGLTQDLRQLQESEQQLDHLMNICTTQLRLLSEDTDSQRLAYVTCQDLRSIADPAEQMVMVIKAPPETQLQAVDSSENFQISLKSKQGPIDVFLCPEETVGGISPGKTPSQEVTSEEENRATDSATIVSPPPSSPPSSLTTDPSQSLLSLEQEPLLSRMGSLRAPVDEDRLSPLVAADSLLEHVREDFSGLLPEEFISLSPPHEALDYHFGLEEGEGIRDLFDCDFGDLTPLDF
Sequence of Aryl hydrocarbon receptor (Homo sapiens) (P35869 whole entry, looked up): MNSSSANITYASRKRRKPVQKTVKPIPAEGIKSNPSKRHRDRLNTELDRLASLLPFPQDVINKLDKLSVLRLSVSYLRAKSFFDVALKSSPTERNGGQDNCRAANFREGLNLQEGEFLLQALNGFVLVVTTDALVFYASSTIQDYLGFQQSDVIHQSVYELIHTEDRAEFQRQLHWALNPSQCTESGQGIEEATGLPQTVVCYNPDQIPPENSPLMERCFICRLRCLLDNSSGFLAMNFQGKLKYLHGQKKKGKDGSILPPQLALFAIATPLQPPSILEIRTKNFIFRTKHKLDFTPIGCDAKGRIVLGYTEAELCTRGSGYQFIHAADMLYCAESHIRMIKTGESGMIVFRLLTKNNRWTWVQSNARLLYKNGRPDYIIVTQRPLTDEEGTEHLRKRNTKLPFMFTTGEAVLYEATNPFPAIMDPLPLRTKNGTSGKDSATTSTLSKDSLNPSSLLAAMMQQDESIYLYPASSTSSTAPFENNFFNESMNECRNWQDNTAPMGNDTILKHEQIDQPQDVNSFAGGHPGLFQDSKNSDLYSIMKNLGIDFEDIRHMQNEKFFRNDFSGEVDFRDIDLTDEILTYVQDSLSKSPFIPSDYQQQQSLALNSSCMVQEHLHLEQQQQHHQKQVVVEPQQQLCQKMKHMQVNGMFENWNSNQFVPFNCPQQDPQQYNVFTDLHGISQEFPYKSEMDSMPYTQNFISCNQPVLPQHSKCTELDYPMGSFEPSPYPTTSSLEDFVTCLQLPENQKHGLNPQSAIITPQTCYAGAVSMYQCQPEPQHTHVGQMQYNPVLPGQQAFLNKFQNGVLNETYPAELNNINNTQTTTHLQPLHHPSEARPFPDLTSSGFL
Sequence of Retinoic acid receptor alpha (Homo sapiens) (P10276 whole entry, looked up): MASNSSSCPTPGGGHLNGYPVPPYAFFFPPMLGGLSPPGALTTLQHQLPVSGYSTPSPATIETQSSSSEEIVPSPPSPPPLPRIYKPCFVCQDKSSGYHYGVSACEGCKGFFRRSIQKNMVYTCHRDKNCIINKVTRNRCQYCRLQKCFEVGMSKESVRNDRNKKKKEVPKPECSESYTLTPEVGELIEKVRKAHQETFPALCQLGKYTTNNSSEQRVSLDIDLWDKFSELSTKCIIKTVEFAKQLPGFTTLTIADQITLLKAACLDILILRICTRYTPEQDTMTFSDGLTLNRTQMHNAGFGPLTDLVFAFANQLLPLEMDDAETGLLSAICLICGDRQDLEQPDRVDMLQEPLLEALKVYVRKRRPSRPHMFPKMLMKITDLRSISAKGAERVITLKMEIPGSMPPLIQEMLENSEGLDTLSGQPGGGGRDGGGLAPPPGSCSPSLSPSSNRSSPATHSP
Sequence of CCAAT/enhancer-binding protein beta (Homo sapiens) (P17676 whole entry, looked up): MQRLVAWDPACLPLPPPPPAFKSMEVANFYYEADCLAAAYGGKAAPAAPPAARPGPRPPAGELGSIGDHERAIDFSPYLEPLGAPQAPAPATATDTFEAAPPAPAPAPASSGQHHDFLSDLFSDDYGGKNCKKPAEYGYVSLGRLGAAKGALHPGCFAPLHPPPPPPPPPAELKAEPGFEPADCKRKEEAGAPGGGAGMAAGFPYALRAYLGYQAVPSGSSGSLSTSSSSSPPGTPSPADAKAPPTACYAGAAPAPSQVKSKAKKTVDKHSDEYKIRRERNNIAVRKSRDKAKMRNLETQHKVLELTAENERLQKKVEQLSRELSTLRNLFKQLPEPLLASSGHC

In the case of `Nc1ccn([C@H]2CS[C@@H](CO)O2)c(=O)n1`, the outcome in test [1], in test [2], in test [3], in [4], in [5] and in test [6] was inactive. Moreover, the call in [7], in test [8], in [9], in [10], in test [11] and in test [12] was inactive. Further, the outcome in test [13], in test [14], in [15], in test [16] and in [17] was inactive.
Take `CC(C)(C)OC(=O)c1ccc(O)cc1`: the outcome in test [1], in test [2], in test [3], in [4], in [5] and in test [7] was inactive. The call in test [8], in [9], in test [10], in [11], in test [12] and in test [13] was inactive. Also, the compound was called inactive in test [18], in test [14], in test [15], in test [16], in test [17] and in test [19]. Further, the AC50 in test [6] was 70.1 µM (active).
For the compound `CC(=O)c1ccccn1`, the compound was called inactive in test [1], in test [2], in test [3], in test [4], in test [5] and in [6]. Further, the outcome in test [7], in test [8], in test [9], in test [10], in test [11] and in test [13] was inactive. In addition, the result in test [20], in [18], in test [14], in test [15], in [16] and in [17] was inactive. The outcome in test [19] was inactive.
Turning to `CCOC(=O)CN`, the compound was called inactive in [1], in test [2], in test [3], in [4], in test [5] and in [6]. Also, the compound was called inactive in test [7], in [8], in test [9], in [10], in [11] and in [12]. Besides, the compound was called inactive in test [20], in test [18], in test [14], in [15], in test [16] and in test [17]. Moreover, in [19], the outcome was inactive.

The values above are taken from PubChem BioAssay (EPA / NIEHS).
